Measurements: PubChem BioAssay AID2551 (National Center for Advancing Translational Sciences (NCATS), 2010)
Where “and” joins values, the source holds several entries; their conditions need not be identical. Equal entries are not always repeated. About 17,000 (5.5%) of roughly 310,000 compounds were called active. About 11% were inconclusive and are not listed. Calls come from the whole dose curve; as a rule, active = well fitted inhibition curve with a large enough effect; inconclusive = small, poorly fitted or top-dose-only effect, or effect the other way; inactive = no such curve, though single readings can be large or run the other way. Many of the other results were omitted from the sample, so actives are more common in it than they were.

The compounds below were run against Nuclear receptor ROR-gamma (Mus musculus) (UniProt P51450) (assay: qHTS for inhibitors of ROR gamma transcriptional activity). Details: Drosophila S2 Gal4-RORgamma UAS-luciferase reporter, 20 h; series mostly up to 53.6 µM.
Chain of Nuclear receptor ROR-gamma (Mus musculus) (P51450 whole entry, looked up, the tested form may be a part): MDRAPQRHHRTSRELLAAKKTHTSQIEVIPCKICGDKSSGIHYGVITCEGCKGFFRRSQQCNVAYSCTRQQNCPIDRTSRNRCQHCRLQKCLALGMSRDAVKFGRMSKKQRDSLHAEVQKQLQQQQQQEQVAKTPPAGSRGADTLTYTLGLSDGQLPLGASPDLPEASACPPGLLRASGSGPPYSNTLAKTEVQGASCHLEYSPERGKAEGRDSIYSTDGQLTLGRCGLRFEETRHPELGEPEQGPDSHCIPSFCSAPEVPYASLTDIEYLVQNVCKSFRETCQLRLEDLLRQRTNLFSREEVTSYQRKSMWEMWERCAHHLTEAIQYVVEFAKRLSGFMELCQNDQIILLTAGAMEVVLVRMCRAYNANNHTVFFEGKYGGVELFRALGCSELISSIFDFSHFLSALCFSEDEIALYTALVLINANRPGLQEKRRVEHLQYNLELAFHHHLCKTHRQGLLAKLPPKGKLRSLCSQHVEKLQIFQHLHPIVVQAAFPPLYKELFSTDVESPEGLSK
In short: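 Schneider cells (Drosophila), stable Gal4 DBD–ROR gamma + UAS-luc; 1 hr cmpd preincubation; Cu2+ induction 700 uM final; 20 hr ambient; luminescence.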
% is set by controls: 0 for no effect and ±100 for the full control effect; potency is the fitted concentration of half-maximal effect.
Note: nearly all actives have a fitted effect of over 60% in size.

Potency, active:
Cc1ccnc(NC(=O)CCNS(=O)(=O)c2ccc(C)c(C)c2)c1 10 µM
COc1ccc(/C=C/C(=O)c2ccc(OC)cc2O)cc1 8.91 µM and 316 nM
Oc1ccccc1-c1cc(-c2ccc(Cl)cc2)n[nH]1 7.08 µM
CSc1nc(-c2ccccc2)nc(C(Cl)Cl)n1 7.08 µM
CC(C)=C(NC(=O)c1ccccc1)C(=O)N/N=C(\C)c1ccccc1O 0.891 µM
Cc1ccc(NC(=S)Nc2ncccc2C)c(C)c1 4.47 µM
COc1ccc(/C=C/C2=CC(C)(C)NC(=S)N2)c(OC)c1 1.26 µM
O=C(NNC(=S)NC(=O)c1cn(-c2ccccc2)nc1-c1ccccc1)c1ccncc1 2.82 µM
O=C(c1ccco1)N(Cc1nc2ccccc2c(=O)[nH]1)C1CCCC1 1.58 µM
CCOC(=O)CNC(=O)CSc1nnc(COc2ccc(Cl)cc2)n1CC 7.94 µM
Cc1cccc(CS(=O)(=O)c2ncc(Cl)c(C(=O)Nc3ccc(F)cc3)n2)c1 6.31 µM
Cc1ccc(SC(CC(=O)c2ccc(C(C)(C)C)cc2)C(=O)O)cc1 (configuration not stated) 1.41 µM
N=C1C(c2nc3ccccc3s2)=C(O)CN1NC(=O)c1ccc([N+](=O)[O-])cc1 2.82 µM
O=C1/C(=C\c2cccnc2)CN(Cc2ccccc2)C/C1=C\c1cccnc1 6.31 µM
Cc1ccc(CS(=O)(=O)c2ncc(Cl)c(C(=O)Nc3nnc(C)s3)n2)cc1 14.1 µM
CC/C(=N\NC(=S)NC(C)C)c1ccc(OC(F)F)cc1 0.562 µM
O=C(/C=C/c1ccc(F)cc1)NC(=S)NNC(=O)c1cccnc1 11.2 µM
O=C(Nc1nnc(C2COc3ccccc3O2)o1)c1ccc(F)cc1 (configuration not stated) 0.562 µM

Potency, inactive:
CCOC(=O)c1c(C)c(C(=O)NCCc2ccc(S(N)(=O)=O)cc2)c(C)n1CC
Cc1occc1C(=O)NNC(=S)NCC(C)C
COc1ccc(N(CC(=O)Nc2ccc(F)c(F)c2)S(=O)(=O)c2c(C)[nH]c(=O)[nH]c2=O)cc1
COc1ccc(NC(=O)CN2C(=O)COc3ccc(S(=O)(=O)N4CCOCC4)cc32)c(OC)c1
Nc1ccn(C2CC(O)C(CO)O2)c(=O)n1 (configuration not stated)
CCC(C(=O)NC1CCCCC1)N(C(=O)c1snc(C(N)=O)c1N)c1ccc(OC)cc1OC (configuration not stated)
COc1cc(/C=N/NC(=O)Cc2ccccc2)cc(OC)c1OC
CCOc1c2ccc(C(=O)NCc3ccc4c(c3)OCO4)cc2nn1C
O=C(Nc1ccc2nccnc2c1)c1ccco1
Cc1ccccc1N/N=C/c1ccc(N2CCOCC2)cc1
Cc1ccc(NC(=O)Cn2nc(C)c3ccccc3c2=O)c(C)c1
O=C(CCCc1ccccc1)NCc1ccccc1
Cc1cccc(C(=O)Nc2ccc(C(=O)N/N=C/c3cccc(C)n3)cc2)c1
O=c1cc(-c2ccc(O)cc2)oc2c(-c3cc(-c4cc(=O)c5c(O)cc(O)cc5o4)ccc3O)c(O)ccc12
COc1ccccc1-c1nnc(SCC(=O)Nc2cc(C)on2)o1
S=C(NCc1cccnc1)Nc1ccc(Cl)cc1Cl
COc1ccc(CCNS(=O)(=O)c2cn(C)nc2C)cc1
Cc1nn(Cc2ccccc2)c(Cl)c1C(=O)OC1CCOC1=O (configuration not stated)
O=C(NNS(=O)(=O)Cc1ccccc1)c1ccc([N+](=O)[O-])cc1
COc1cc(CN2CCC(n3nccc3NC(=O)CCCc3ccccc3)CC2)ccc1O
COc1ccc(C2=NOC3(CC(=O)N(c4ccc(C)cc4)C3=O)C2)cc1 (configuration not stated)
O=C(NCCNc1ccccc1[N+](=O)[O-])c1ccccc1F
CCOC(=O)c1c(-c2ccc(-c3ccccc3)cc2)csc1NC(=O)CCC(=O)O
CCN(CC)S(=O)(=O)c1ccc(N2CCOCC2)c(NC(=O)C2CSC3(C)CCC(=O)N23)c1 (configuration not stated)
COC(=O)c1cc(S(=O)(=O)NCC2CCN(Cc3ccc(Cl)cc3)CC2)cn1C
COCCNc1ccc(-c2n[nH]c(=O)c3ccccc23)cc1[N+](=O)[O-]
Cc1cccc(NC(=O)c2ccc(OCC(=O)NCc3ccccc3)cc2)c1C
CCNc1ncc2ncc(=O)n(CCc3ccccc3)c2n1
O=C(Nc1cc2ccccc2oc1=O)C1CCCCC1
CCCC(=O)NC(C)C(c1cccs1)N1CCN(c2ccccc2)CC1 (configuration not stated)
Cc1ccc(-n2c(C)cc(/C=N\NC(=O)CC(=O)NC(C)C)c2C)cc1
O=c1[nH]n(-c2cccc(Cl)c2)c2ncccc12
CC(=O)N1c2ccc(S(=O)(=O)N3CCCC(C(=O)Nc4ccc(C)cc4C)C3)cc2CC1C (configuration not stated)
CCc1ccc(NC(=O)CN2C(=O)COc3ccc(S(=O)(=O)N4CCCC4)cc32)cc1
CCCOc1ccc(CNC(=O)C2CCN(c3nn4c(=O)cc(C)nc4s3)CC2)cc1
COc1cccc(C(=O)Nc2nnc(S(=O)(=O)N3CCOCC3)s2)c1
CC(C)c1ccc(C2C(C(=O)c3ccco3)=C(O)C(=O)N2CC2CCCO2)cc1 (configuration not stated)
C=CCN1C(=NC(=O)COc2ccccc2)SC2CS(=O)(=O)CC21 (configuration not stated)
CCOC(=O)c1ccc(NC(=O)c2cccnc2)cc1
CCOC(=O)c1c(S(=O)(=O)Nc2ccc(CN3CCC(C)CC3)cc2)c(C)n(C)c1C
CCc1cc(=O)oc2c(C)c(OCC(=O)NCCN3CCOCC3)ccc12
O=C(O)CCn1c(Cc2ccccc2)nc2ccccc21
O=C(NCCc1cccc(F)c1)C1CCCN(c2nc3ccccc3s2)C1 (configuration not stated)
Nc1nc(SCc2cccc(Br)c2)n[nH]1
CCOc1ccc(NC(=O)C2CCN(C(=O)N3CCOc4ccccc43)CC2)cc1
Cc1cccc(NC(=O)C2CCCN(C(=O)Nc3ccc(F)cc3)C2)c1C (configuration not stated)
CCCOc1cccc(C(=O)Nc2ccccc2C(=O)N2CCN(C)CC2)c1
O=c1[nH]cnc(O)c1C(c1ccc(F)cc1)c1c(O)nc[nH]c1=O
CCOc1ccc(C(=O)Nc2cccc(SC)c2)cc1
CCOc1ccc(CN2CCNC(=O)C2CC(=O)NCCCC2CCCC2)cc1 (configuration not stated)
C/C(=N\NC(=O)c1nc(C)cc(C)n1)c1ccccc1
C=CCC(Nc1ccccc1)c1cccc(OC)c1OC (configuration not stated)
O=C(CCc1ccccc1)NCc1cccnc1
S=C(Nc1cccc(Cl)c1)Nc1ccc2cn[nH]c2c1
C/C(=N/NC(=O)c1ccc(NC(=O)c2ccc(F)cc2)cc1)c1ccccc1
CN(Cc1ccccc1)C(=O)C1CCCN(c2ncnc3c2nc2n3CCCCC2)C1 (configuration not stated)
COc1ccc(C(=O)NC2CC2)cc1OC1CCN(Cc2ccc(SC)cc2)CC1
CC(=O)N/C(=N/c1nc(C)cc(C)n1)Nc1ccc(F)cc1F
CCOc1cc(NC(=O)c2ccco2)c(OCC)cc1NC(=O)COc1ccccc1
COC(=O)c1ccc(CNC(=O)C2CCC(=O)N(Cc3cccc(F)c3)C2)cc1 (configuration not stated)
CCN(CC)c1ccc(/C=N/NC(=O)CNC(=O)c2cccnc2)cc1
CCOC(=O)c1sc(NC(=O)c2cc(S(=O)(=O)N3CCOCC3)ccc2C)nc1C
COC(=O)C(NC(C)=O)(Nc1nc2c(s1)CCCC2)C(F)(F)F (configuration not stated)
CCOC(=O)C1CCN(C(=O)C2CCCN(S(=O)(=O)c3ccc(OC)c(Cl)c3)C2)CC1 (configuration not stated)
COC(=O)c1ccc(/C=N/NC(=O)C(=O)N2CCCCCC2)cc1
CCc1ccc(CNC(=O)C2CCCN(c3nc4ccccc4o3)C2)cc1 (configuration not stated)
COc1ccc2[nH]c3c(C)c4cc[n+](C)cc4c(C)c3c2c1
O=C(NCCO)C(=O)NCC(c1ccc2c(c1)OCO2)N1CCN(c2ccc(F)cc2)CC1 (configuration not stated)
CCOC(=O)c1ccc(N2C(=O)CC(N(C)Cc3ccccc3)C2=O)cc1 (configuration not stated)
CN1CCN(CCCCOc2cccc3ccccc23)CC1
Cc1ccc2c(C)c(C(=O)N(C)Cc3ccncn3)oc2c1C
O=C(CSCc1ccccc1)Nc1ccccc1
CCn1c(=O)n(CC)c2cc(N3CCCC3)c(NC(=O)c3ccccc3Br)cc21
Clc1ccc(-c2ncc3ccccn23)c(Cl)c1
Cc1ccc(CNC(=O)C2(C(F)(F)F)C/C(=C\Cc3ccccc3)CCCO2)o1 (configuration not stated)
Cc1cccc(NS(=O)(=O)c2ccc(C(=O)NCC(C)(C)N3CCOCC3)cc2)c1C
O=C(O)c1ccccc1-c1ccccc1C(=O)NCCc1ccccc1
CN(CCNC(=O)c1cc2c(-c3ccccc3F)nn(C)c2s1)C1CCCCC1
Cc1ccc(NS(=O)(=O)c2ccc(-c3coc(C)n3)cc2)c(C)c1
C=CCNC(=O)COc1coc(CN2CCN(Cc3ccccc3)CC2)cc1=O
COc1ccc(S(=O)(=O)NCCc2cc3ccc(C)c(C)c3[nH]c2=O)cc1
COCC1CCN(C(=O)c2ccc3oc(Cc4ccccc4)nc3c2)C1 (configuration not stated)
CC(c1ccccn1)N(CCN(C)C)C(=S)Nc1ccccc1F (configuration not stated)

Activity change, negative = inhibition, inactive:
Cc1cccc(NC(=O)COC(=O)CCc2ccccc2)c1C -18.4% [at 1.91 µM]
